Screening results: PubChem BioAssay, several laboratories
This is a sample that favours compounds with a hit; in the whole collection about 1.2% have one here.
NALP1 yeast inh: NALP1 inflammasome inhibitors in reconstituted yeast, colorimetric, S. cerevisiae, triplicate retest; S. cerevisiae NALP1/ASC/caspase-1 growth, X-gal OD620, 72 h; inhibition, % at 10 µM; 0.61% of 280,000 active; in the data active means inhibition mostly above about 24%, no sharp cut-off; inactive means mostly below about 32%
APOBEC3A inh: APOBEC3A ssDNA deaminase inhibitors, primary screen, selectivity assay for APOBEC3G inhibitor project, biochemical, FAM/TAMRA oligo cleavage fluorescence; recombinant A3A, FAM/TAMRA ssDNA deamination fluorescence; inhibition, % at 20 µM; 0.41% of 330,000 active; AID 493011, 2011;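 active means at least 40% inhibition at 20 µM here, with at most 30% in a related deaminase screen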;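 further: plate controls were A3A with DMSO for no effect and wells lacking A3A enzyme for full effect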
Target sequence (P31941 whole entry, looked up): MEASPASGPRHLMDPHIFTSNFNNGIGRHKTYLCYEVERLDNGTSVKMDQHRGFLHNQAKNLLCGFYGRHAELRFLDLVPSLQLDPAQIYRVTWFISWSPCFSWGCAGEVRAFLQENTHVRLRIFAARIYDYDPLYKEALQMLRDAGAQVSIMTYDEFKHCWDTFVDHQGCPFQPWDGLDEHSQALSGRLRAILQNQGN
A3G deaminase: APOBEC3G DNA deaminase inhibitors, primary screen, biochemical, fluorescence, single-stranded DNA substrate, uHTS | inhibition, % at 20 µM | recombinant A3G, ssDNA deamination FAM/TAMRA fluorescence | 0.28% of 330,000 active;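 active means inhibition of at least 40% at 20 µM, with no more than 30% in the related APOBEC3A deaminase screen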;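 further: plate controls were DMSO wells with A3G for no effect and wells lacking A3G enzyme for full effect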
Target sequence (Q9HC16 whole entry, looked up): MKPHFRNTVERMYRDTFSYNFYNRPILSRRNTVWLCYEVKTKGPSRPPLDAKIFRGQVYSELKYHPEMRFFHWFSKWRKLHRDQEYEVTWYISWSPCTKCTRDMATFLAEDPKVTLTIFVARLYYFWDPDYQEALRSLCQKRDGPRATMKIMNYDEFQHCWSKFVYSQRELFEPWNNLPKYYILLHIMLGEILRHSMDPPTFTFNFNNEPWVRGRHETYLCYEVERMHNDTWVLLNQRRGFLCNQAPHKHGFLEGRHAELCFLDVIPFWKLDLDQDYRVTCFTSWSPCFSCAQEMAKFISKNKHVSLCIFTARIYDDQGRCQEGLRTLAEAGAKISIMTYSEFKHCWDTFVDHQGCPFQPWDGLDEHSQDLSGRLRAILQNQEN
PolyA inhibitor: polyadenylation inhibitors in yeast reporter cells, primary screen, luminescence, S. cerevisiae; S. cerevisiae SKY197-pL101 polyadenylation reporter, beta-gal luminescence; efflux-impaired pdr1/pdr3 knockout yeast; score 100 = 6 SD above DMSO; 0.02% of 300,000 active; activity score, % at 12 µM; AID 1875, 2009;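 active means lowest replicate activity score at least 50, where 100 means six control SD above control mean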;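 further: yeast exposed to compound for 9 h at 30 °C; higher score means more reporter readthrough which indicates perturbed polyadenylation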
APOBEC3A confirm: APOBEC3A deaminase inhibitors, retest, confirmation, selectivity assay for APOBEC3G inhibitor project, biochemical, single concentration, fluorescence readout; AID 493151, 2011; shares compounds with APOBEC3A inh; inhibition, % at 20 µM; recombinant A3A, ssDNA deaminase UDG fluorescence assay; 63% of 1,400 active;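 active means inhibition reaching a set limit, 80% of the first screen's cutoff, at 20 µM in any replicate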;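 further: plate controls were DMSO wells with A3A for no effect and wells lacking A3A enzyme for full effect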
UDG A3A counter: E. coli UDG inhibitors, confirmation, counter-screen for APOBEC3A inhibitor project, biochemical, single concentration, fluorescence, FAM/TAMRA oligo; 1,000 tested, under 10 active; AID 504714, 2011; inhibition, % at 20 µM; shares compounds with APOBEC3A inh; UDG counterscreen, FAM/TAMRA uracil oligo fluorescence; call rule not given here
The depositor's hits bear a star.

What do the screens show for `CC(=O)c1c(C)[nH]c(C(=O)CN2C(=O)NC3(CCCCC3)C2=O)c1C`?
APOBEC3A inh: -1; A3G deaminase: -6

What do the screens show for `CC1(C)CC(=O)C=C(Nc2cccc(F)c2)C1`?
NALP1 yeast inh: 9; APOBEC3A inh: -3; A3G deaminase: -8; PolyA inhibitor: -18

How did CCN1CCN(c2ccc(S(=O)(=O)N3CCCCC3)cc2NC(=O)c2cccc(F)c2)CC1 do in these assays?
APOBEC3A inh: 8; A3G deaminase: -11; PolyA inhibitor: 8

What do the screens show for `Cn1c(SCc2ccccc2)nc(N)c(N=O)c1=O`?
APOBEC3A inh: -1; A3G deaminase: -8; PolyA inhibitor: 8

Results for COc1ccc(OC)c(CNC(=O)CCCn2ccc3cc(S(=O)(=O)N4CCCC4)ccc32)c1 ?
NALP1 yeast inh: -12; APOBEC3A inh: -9; A3G deaminase: -8; PolyA inhibitor: 14

How did CC(=O)Cn1cnc2c(sc3nc(C)cc(C)c32)c1=O do in these assays?
APOBEC3A inh: 1; A3G deaminase: 11; PolyA inhibitor: -5

What do the screens show for `Cc1nnc2n1N=C(c1ccc(F)cc1F)CS2`?
APOBEC3A inh: -6; A3G deaminase: -9

What do the screens show for `O=C(O)Cc1ccc(S(=O)(=O)N2CCCC2)s1`?
APOBEC3A inh: 49*; A3G deaminase: 7; APOBEC3A confirm: 51*; UDG A3A counter: -2

Results for C#CCn1cc(/C=N/NC(=O)COc2cccc3cccnc23)c2ccccc21 ?
NALP1 yeast inh: 17; APOBEC3A inh: 65*; A3G deaminase: 12; PolyA inhibitor: 1; APOBEC3A confirm: 47*; UDG A3A counter: -2

What do the screens show for `COc1ccc(C(=O)NCC(=O)OCCCOC(=O)CNC(=O)c2ccc(OC)c(OC)c2)cc1OC`?
NALP1 yeast inh: 6; APOBEC3A inh: 42*; A3G deaminase: 10; PolyA inhibitor: -6; APOBEC3A confirm: 2

How did COCCN1C(=O)N[C@@H](c2cccs2)C(C(=O)OC)=C1C do in these assays?
NALP1 yeast inh: 30; APOBEC3A inh: -2; A3G deaminase: -10; PolyA inhibitor: -10

Results for Cc1ccc2nc(C)c3c(c2c1)COC3 ?
NALP1 yeast inh: 8; APOBEC3A inh: 62*; A3G deaminase: -5; PolyA inhibitor: 19; APOBEC3A confirm: 0; UDG A3A counter: 4

How did CCN1C(=NCCN2CCOCC2)N[C@@H](c2ccccc2)C(C(=O)OC)=C1C do in these assays?
NALP1 yeast inh: 10; APOBEC3A inh: 49*; A3G deaminase: 6; PolyA inhibitor: 10; APOBEC3A confirm: 52*; UDG A3A counter: -1

Results for COC(=O)CCC(=O)OC1(C)C(=O)C=C2C=C(C3CC3)N(C3CCCCC3)C=C2C1=O (stereo not given) ?
APOBEC3A inh: 48*; A3G deaminase: -9; PolyA inhibitor: -13; APOBEC3A confirm: -5; UDG A3A counter: -2

How did CCC(C)C(NC(=O)C1CCC(C)CC1)C(=O)NCc1ccco1 (stereo not given) do in these assays?
NALP1 yeast inh: -9; APOBEC3A inh: -5; A3G deaminase: -7; PolyA inhibitor: 4

Results for CN(C)c1cccc(C(=O)OCc2cc(=O)oc3cc(O)ccc23)c1 ?
NALP1 yeast inh: 7; APOBEC3A inh: 74*; A3G deaminase: 19; PolyA inhibitor: inconclusive; APOBEC3A confirm: 75*; UDG A3A counter: -2

What do the screens show for `COc1cc2c(cc1/C=C/C(=O)O)OC(C)C2` (stereo not given)?
NALP1 yeast inh: -29; APOBEC3A inh: 1; A3G deaminase: -2; PolyA inhibitor: 17

What do the screens show for `Cc1cc(Cl)ccc1OCC(=O)N[C@@H](Cc1ccccc1)c1nc2ccccc2[nH]1`?
NALP1 yeast inh: 5; APOBEC3A inh: 42*; A3G deaminase: 15; PolyA inhibitor: 43; APOBEC3A confirm: 24

How did Cc1cc(=O)oc2c1c(C)nn2-c1nn[nH]n1 do in these assays?
NALP1 yeast inh: 14; APOBEC3A inh: 59*; A3G deaminase: 23; PolyA inhibitor: -4; APOBEC3A confirm: 72*; UDG A3A counter: -2

Results for COc1ccc(OCCN(C)C(=O)c2cccc(S(=O)(=O)N(C)c3ccccc3)c2)cc1 ?
APOBEC3A inh: -5; A3G deaminase: -1

Results for COc1ccc(NC(=O)COC(=O)c2cc3c(s2)CCC3)cc1 ?
APOBEC3A inh: 41*; A3G deaminase: 10; APOBEC3A confirm: 32*; UDG A3A counter: -2

What do the screens show for `CSC1=NSC2=NC(=O)/C(=C/c3coc4ccc(O)cc4c3=O)C(=N)N12`?
NALP1 yeast inh: 24; APOBEC3A inh: 45*; A3G deaminase: 23; APOBEC3A confirm: 36*; UDG A3A counter: -7

What do the screens show for `Cc1cccc(-c2nc3ccccc3c(=O)n2NC(=O)c2ccc([N+](=O)[O-])c(C)c2)c1`?
NALP1 yeast inh: 14; APOBEC3A inh: 49*; A3G deaminase: -12; PolyA inhibitor: -6; APOBEC3A confirm: -8; UDG A3A counter: 0

What do the screens show for `Cc1ccc(-c2ccc(/C=N/n3cnnc3)o2)cc1Cl`?
NALP1 yeast inh: 10; APOBEC3A inh: -3; A3G deaminase: -9; PolyA inhibitor: -21

How did Nn1c(SCC(=O)Nc2ccc3c(c2)OCCO3)nnc1C(F)(F)F do in these assays?
NALP1 yeast inh: 0; APOBEC3A inh: 61*; A3G deaminase: 17; PolyA inhibitor: -6; APOBEC3A confirm: 30

How did CCCCc1c(C)nc2ccc(OC)cc2c1SCCC(=O)O do in these assays?
APOBEC3A inh: 42*; A3G deaminase: 6; PolyA inhibitor: 4; APOBEC3A confirm: 27

Results for O=C(N/N=C/c1ccc(-c2ccccc2C(=O)O)o1)c1cccs1 ?
NALP1 yeast inh: 12; APOBEC3A inh: 46*; A3G deaminase: 20; PolyA inhibitor: 5; APOBEC3A confirm: 38*; UDG A3A counter: -3
